The full list was thinned out, with hits kept by preference.
AmpC detergent: qHTS Inhibitors of AmpC Beta-Lactamase (assay with detergent). Potency, µM (doses to about 114 µM), hits mostly inhibitors. P00811. actives 0.041% (n = 370,000). AID 485294, 2010. AmpC hydrolysis of nitrocefin, absorbance 480 nm, 0.01% Triton; note: nearly all actives have a fitted effect of over 25% in size
Target sequence (P00811 whole entry, looked up): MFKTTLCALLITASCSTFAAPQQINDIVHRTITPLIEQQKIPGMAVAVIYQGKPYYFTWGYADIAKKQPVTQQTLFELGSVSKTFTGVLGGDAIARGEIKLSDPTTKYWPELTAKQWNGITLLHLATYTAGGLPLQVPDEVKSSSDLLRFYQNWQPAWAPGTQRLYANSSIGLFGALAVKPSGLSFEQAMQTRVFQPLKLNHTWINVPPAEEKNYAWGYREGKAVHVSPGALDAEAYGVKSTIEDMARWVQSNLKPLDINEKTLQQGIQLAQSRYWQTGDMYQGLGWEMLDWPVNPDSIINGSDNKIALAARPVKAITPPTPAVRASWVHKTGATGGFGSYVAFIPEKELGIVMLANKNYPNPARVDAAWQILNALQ
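AmpC (5.3 nM in the dispensed reagent) in 20 mM phosphate pH 7.0 with 0.01% (detergent screen) or 0.0001% Triton X-100 was preincubated with compounds for 15 min at room temperature. Nitrocefin was then added from an 800 uM solution, and hydrolysis was followed at 480 nm.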
AmpC inh no detg: qHTS Inhibitors of AmpC Beta-Lactamase (assay without detergent). P00811. AmpC nitrocefin hydrolysis, absorbance 480 nm, 0.0001% Triton. Potency, µM (highest dose often 57.1 µM), hits mostly inhibitors. actives 0.52% (n = 330,000). AID 485341, 2010; note: nearly all actives have a fitted effect of over 20% in size
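20 mM phosphate pH 7.0 + 0.01% (detergent screen) or 0.0001% Triton X-100; 5.3 nM AmpC reagent; cpd preinc 15 min RT; nitrocefin (800 uM stock) to start; A480 q20 s × 4 min; Activity was normalised to no-enzyme and no-compound control wells.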
NS1 function inh: qHTS Assay for Inhibitors of Influenza NS1 Protein Function; Potency, µM (top dose mostly 46.1 µM); actives 0.4% (n = 270,000); AID 2326, 2010; calls by dose curve; note: actives are rising curves; nearly all actives have a fitted effect of over 50% in size
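A cell-based growth assay was used: compounds that relieve NS1-induced slow growth of budding yeast raise OD600. Assay medium was yeast nitrogen base with ammonium sulphate and -URA supplement, pH 6.0, with 2% galactose.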
Cycloheximide cs: Cycloheximide Counterscreen for Small Molecule Inhibitors of Shiga Toxin. cell reporter, cycloheximide protein synthesis inhibition counterscreen. max response, %. actives 12% (n = 300,000). AID 2314, 2010; in the data active = max response mostly above about 13%, no sharp cut-off; inactive = mostly below about 14%; note: read at 38.3 µM for the half of the compounds with a filed dose
Shiga inhibitor: A qHTS for Small Molecule Inhibitors of Shiga Toxin. inhibition, % at 38.7 µM. Vero cells, Shiga toxin protein synthesis inhibition reporter. AID 2315, 2010. actives 9.2% (n = 290,000); in the data active = inhibition mostly above about 28%, no sharp cut-off; inactive = mostly below about 43%
Of the large screens only hits and unclear results are named; the others gave an inactive call. Unless noted, calls come from the whole dose curve; as a rule, active = well fitted curve in the direction sought with a large enough effect; inconclusive = small, poorly fitted or top-dose-only effect, or another doubt; inactive = no such curve, though single readings can be large; an effect the other way counts as inactive or inconclusive.

CC(=O)c1sc(NC(=O)C2COc3ccccc3O2)nc1C (stereo not drawn)	AmpC detergent inconclusive, Cycloheximide cs 21
COC(=O)c1ccc(C(NC(=O)c2cccnc2)NC(=O)c2cccnc2)cc1	Cycloheximide cs 30, Shiga inhibitor 66
COc1ccc(NC(=O)c2cc(F)c(F)cc2Cl)cc1Cl	Cycloheximide cs 46, Shiga inhibitor 50
CCn1c(COc2ccc(C)cc2)nnc1SCC(=O)NNC(=O)c1ccc(OC)cc1	none
COc1cccc(NC(=O)Nc2ccccc2Br)c1	Cycloheximide cs 53, Shiga inhibitor 74
Cc1ccc(CNC(=O)CSCc2cccc(F)c2)cc1	Cycloheximide cs 46 (no result: NS1 function inh)
CCCN1CCC(=O)N([C@H](CO)c2ccccc2)CC1	AmpC detergent inconclusive
CCCCn1c(N)c(N(CCOC)C(=O)c2ccc3c(c2)OCCO3)c(=O)[nH]c1=O	none (no result: NS1 function inh, Cycloheximide cs, Shiga inhibitor)
CCC(=O)N1CCc2cc(S(=O)(=O)NC(CC(C)C)C(=O)NCCc3ccccc3)ccc21 (stereo not drawn)	none (no result: AmpC inh no detg, NS1 function inh, Cycloheximide cs, Shiga inhibitor)
Cc1cc(C)c2c(N)c(C(=O)NC3CCCC3)sc2n1	Cycloheximide cs 20, Shiga inhibitor 70
N#Cc1cccc(S(=O)(=O)NCC(=O)OCC(=O)NCc2ccccc2)c1	none (no result: NS1 function inh, Cycloheximide cs, Shiga inhibitor)
O=C(OCc1ccccc1Cl)c1cccnc1Cl	none
COc1ccc(-n2ncc3c2CC(C)(C)CC3NC(=O)Cc2nonc2C)cc1 (stereo not drawn)	none
COc1ccccc1NC(=O)Cn1cnc2c(oc3nc4c(cc32)CCCC4)c1=O	none
CCCOc1ccc(CN(CCC#N)C(=S)NC(=O)c2ccccc2)cc1	Cycloheximide cs 23
Cc1nc2c(-c3ccc(Cl)cc3)cnn2c(N)c1-c1ccc(F)cc1	Cycloheximide cs 64, Shiga inhibitor 138
CCN(C)c1ccc(/C=N\n2nnnc2N)cc1	Cycloheximide cs 29, Shiga inhibitor 65
O=[N+]([O-])c1cc(/C=N/O)ccc1Oc1ccccc1Cl	Cycloheximide cs 53, Shiga inhibitor 50
O=C(c1nnsc1S(=O)c1ccc(Cl)cc1)N1CCOCC1 (stereo not drawn)	AmpC detergent inconclusive, Cycloheximide cs 60 (no result: NS1 function inh)
COc1ccc(/C=C/c2c(-c3ccc(OC)cc3)oc3cccnc23)cc1	Cycloheximide cs 16, Shiga inhibitor 31
CCc1ccc(-c2nc(CS(=O)CC(=O)NCCCN3CCC(C)CC3)c(C)o2)cc1 (stereo not drawn)	Cycloheximide cs 19
CSCC(C)N1CCC(n2nccc2NC(=O)c2ccc3c(c2)OCO3)CC1 (stereo not drawn)	none
CCN(CC)c1ccc(/C=N/NC(=O)OC(C)(C)C)cc1	Cycloheximide cs 34, Shiga inhibitor 85
Cc1cnc(C(=O)NCCc2ccc(Cl)cc2)cn1	AmpC detergent inconclusive, Cycloheximide cs 55, Shiga inhibitor 73
Cn1cccc1C(=O)C(=O)Nc1ccccc1C(F)(F)F	AmpC detergent inconclusive, Cycloheximide cs 40, Shiga inhibitor 65 (no result: NS1 function inh)
NS(=O)(=O)c1ccc(CNc2ccc3ccccc3n2)cc1	Shiga inhibitor 88
COc1ccc(/C=N/NC(=O)C(=O)N2CCCCCC2)cc1O	none
COc1ccc(CNC(=S)N2CCN(Cc3ccccc3)CC2)cc1	AmpC detergent inconclusive, NS1 function inh inconclusive
O=C(NCc1ccccc1Cl)c1ccc(S(=O)(=O)Nc2cccc(C(F)(F)F)c2)cc1	none
Cc1ccc(C(=O)COc2cc(C)nc3nncn23)cc1	none
CCOC(=O)C(CC)n1nnc2sc(-c3ccccc3)cc2c1=O (stereo not drawn)	none (no result: AmpC inh no detg, NS1 function inh, Cycloheximide cs, Shiga inhibitor)
CCOc1ccc(/C=C/C(=O)Nc2ccc3[nH]c(=O)[nH]c3c2)cc1	none
Cc1cc(=O)oc2cc(OCC(=O)N3CCN(C(=O)c4ccco4)CC3)ccc12	none (no result: NS1 function inh)
Cc1cccc(/C=N/n2c(C)nnc2C)c1	none
N#Cc1cn(CCOc2ccc(F)cc2)c2ccccc12	none
CCC(CC)C(=O)Nc1cccc(C(=O)NCCc2ccccc2)c1	Cycloheximide cs 19.3, Shiga inhibitor 105.4
CC(C)(C)C(=O)/C=C/Nc1ccccc1O	none
O=C1CC(N2CC=C(c3ccccc3)CC2)C(=O)N1c1ccc(F)cc1 (stereo not drawn)	AmpC detergent inconclusive, AmpC inh no detg 45µM
O=C(c1ccc2oc(Cc3ccc(Cl)cc3)nc2c1)N1CCCCC1CCO (stereo not drawn)	none
CSc1nc(NCCOC(C)=O)c(C#N)c(-c2ccc(C(C)(C)C)cc2)n1	none (no result: AmpC inh no detg, NS1 function inh, Cycloheximide cs, Shiga inhibitor)
Cc1cccc(-n2cnc3cc(C(=O)N4CCCCC4)ccc32)c1	Cycloheximide cs 41, Shiga inhibitor 100
CC1=C(C(=O)Nc2cccc(C(=O)NCc3ccc(F)cc3)c2)SCCO1	none
COc1ccc(CN=CC2=C(O)CC(C)(C)CC2=O)cc1	Cycloheximide cs 23
O=C(COC(=O)c1ccccc1C(=O)c1ccccc1)Nc1ccc(SC(F)F)cc1	Cycloheximide cs 20
CC(C)(C)SCCNC(=O)/C=C/c1ccccc1	Cycloheximide cs 46, Shiga inhibitor 104
Cc1ccc(C(=O)OCC(=O)Nc2ccccc2)cc1NC(=O)c1ccco1	none
CC(=O)c1ccc(NC(=O)c2cc(Cl)sc2Cl)cc1	AmpC detergent inconclusive, Cycloheximide cs 39.7, Shiga inhibitor 31.6
CCCC(=O)Nc1nnc(SCc2cc(=O)c3cc(C)ccc3[nH]2)s1	none (no result: AmpC inh no detg, NS1 function inh, Cycloheximide cs, Shiga inhibitor)
CCOc1ccc2c(c1)c(=O)c(C(=O)c1ccc(CC)cc1)cn2CC(=O)Nc1cccc(Cl)c1	none (no result: AmpC inh no detg, NS1 function inh, Cycloheximide cs, Shiga inhibitor)
O=C1C(C2=NC(C(=O)O)C3C(=O)N(c4ccccc4)C(=O)C23)=C(O)c2ccccc21 (stereo not drawn)	none
Fc1ccc(N/N=C2/CC(c3ccccc3)Oc3ccccc32)c(F)c1 (stereo not drawn)	AmpC detergent inconclusive, Cycloheximide cs 26, Shiga inhibitor 52
Cc1ccc(N(C(=O)c2snc(C(N)=O)c2N)C(C(=O)NCc2ccccc2)c2ccncc2)c(C)c1 (stereo not drawn)	none
C#CCn1c(C)cc(C)c(S(=O)(=O)c2ccccc2)c1=O	Cycloheximide cs 26, Shiga inhibitor 100
COc1ccc(-c2noc(CCCC(=O)O)n2)cc1	none
CC(=O)c1ccc(OCc2ncc(C(F)(F)F)cc2Cl)cc1	Cycloheximide cs 35.9, Shiga inhibitor 75.6
COCCCn1c(SCC(=O)Nc2ccc(C)cc2)nc2ccccc2c1=O	Shiga inhibitor 56
N#Cc1ccc2c(c1)C[C@]1(CCCCN3C(=O)c4ccccc4C3=O)Oc3cc(-c4ccccc4)oc(=O)c3[C@H]2O1	none
N#Cc1c2n(c(=S)n(-c3ccccn3)c1=O)CCCCC2	AmpC detergent inconclusive, NS1 function inh inconclusive, Cycloheximide cs 16
CSC(=S)N/N=C(\C)c1ccccc1	Cycloheximide cs 28, Shiga inhibitor 50 (no result: NS1 function inh)
O=C(NC(=O)c1ccccc1)Nc1ccccc1	Cycloheximide cs 41.9, Shiga inhibitor 51.0
COc1ccc2c(c1)C1(Nc3ccccc3-c3nc4ccccc4n31)C(=O)N2 (stereo not drawn)	AmpC inh no detg 20µM
Cc1cc(C(=O)NCCc2ccccc2)ccc1[N+](=O)[O-]	Cycloheximide cs 54.7, Shiga inhibitor 54.0
